Reference: PubChem BioAssay AID2599 (Sanford-Burnham Center for Chemical Genomics, 2010)
About 5,800 (1.8%) of roughly 330,000 compounds were called active.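 How the source made its calls: active means inhibition above about 50% at the single tested dose (limit read from the data); inactive means the rest.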 The list comes from a sample in which actives are over-represented; it also holds similar structures and randomly drawn compounds.

Each molecule was assayed against Sentrin-specific protease 6 (Homo sapiens) (UniProt Q9GZR1) (assay: inhibition of human SENP6 catalytic domain – biochemical, luminescence, uHTS, primary screen (AID 2599;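 further: plate controls were DMSO wells with enzyme for no effect and DMSO wells lacking enzyme for full effect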)). Conditions: Recombinant SENP6 catalytic domain, aminoluciferin luminescence; at 10 µM; active compounds read high.
Sequence of Sentrin-specific protease 6 (Homo sapiens) (Q9GZR1 628-1112 limits assumed): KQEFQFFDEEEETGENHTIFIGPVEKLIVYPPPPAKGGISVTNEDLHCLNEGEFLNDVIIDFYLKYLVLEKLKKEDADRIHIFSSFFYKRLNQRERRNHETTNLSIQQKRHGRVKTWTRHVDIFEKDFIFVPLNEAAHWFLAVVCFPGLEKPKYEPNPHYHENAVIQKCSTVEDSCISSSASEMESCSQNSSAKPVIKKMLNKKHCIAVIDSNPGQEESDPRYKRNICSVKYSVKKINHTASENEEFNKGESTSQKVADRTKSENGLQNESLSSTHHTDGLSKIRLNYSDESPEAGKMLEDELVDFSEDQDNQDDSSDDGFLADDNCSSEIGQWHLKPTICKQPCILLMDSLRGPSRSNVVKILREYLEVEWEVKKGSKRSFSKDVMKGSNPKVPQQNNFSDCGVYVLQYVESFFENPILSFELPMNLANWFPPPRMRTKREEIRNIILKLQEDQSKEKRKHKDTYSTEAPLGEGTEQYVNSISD

inhibition, inactive:
Cn1nnnc1SCC(=O)Nc1cccc(S(=O)(=O)N2CCCCC2)c1 -12.9%
CC(C)(C)C(=O)NCCCNc1ccc([N+](=O)[O-])cc1 -25.9%
O=C(c1cccs1)N1CCC(c2nc3ccccc3s2)CC1 5.91%
CCOC(=O)N1CCN(C(=O)COc2ccc3oc4c(c3c2)CCCC4)CC1 1.75%
CC(C)C(=O)NCc1cc(-c2ccc(Cl)cc2)no1 -26.7%
CCN(CC)CCCNC(=O)COc1ccc2oc3c(c2c1)CCCC3 -9.52%
COC(=O)c1c(CCl)noc1C(=O)NC(C)C 15.8%
O=C(NC1CCCCC1)c1cc(C2CC2)on1 -14.8%
Cn1c(N)c(C(=O)COC(=O)/C=C/c2ccc(OC(F)F)cc2)c(=O)n(C)c1=O -13.8%
CC(C)C(=O)Nc1cccc(C(=O)Nc2ccc3c(c2)OCO3)c1 33.6%
O=C(OCc1ccc(-c2ccccc2)cc1)c1cccc(O)c1 2.41%
CCOc1ccc(OCC)c(NC(=O)CSc2nnc(Cn3cnc4ccccc43)n2C)c1 3.46%
CC(C)c1cc(C(=O)N/N=C/C(Br)=C/c2ccccc2)n[nH]1 2.83%
O=C(Nc1ccc(NC(=O)c2cccs2)cn1)c1ccco1 22%
CC1CCC(NC(=O)CNC(=O)c2ccc3ccccc3c2)CC1 (configuration not stated) -5.64%
O=C1C2C3C=CC(C3)C2C(=O)N1c1ccc(-c2nc3ccccc3c(=O)o2)cc1 (configuration not stated) -7.9%
C/C=C/c1ccc(OCC(O)CN2CCCCCCC2)c(OC)c1 (configuration not stated) 1.7%
C=CCN(CC=C)C(=O)COC(=O)c1n[nH]c2ccccc12 -20.6%
O=C(O)CSc1nccn1-c1cccc(Cl)c1 -22.5%
Cc1nn(CC(=O)NC2CCCCC2)c(=O)c2cccn12 9.49%
Cn1cccc1C(=O)OCC(=O)NCCc1ccccc1 2.46%
Cc1ccc(C)c(Cn2cnc3c(oc4ccccc43)c2=O)c1 9.24%
COc1ccc(N(Cc2ccccc2)S(=O)(=O)c2cccc(C(=O)O)c2)cc1 -6.92%
COc1ccc(/C=C2\CCc3ccccc3C2=O)c(OC)c1OC -14.7%
CC1=C/C(=N\OS(=O)(=O)c2ccccc2)C=CC1=O -4.19%
COc1ccc2oc(C(=O)NCC(Cc3ccccc3)N(C)C)c(C)c2c1 (configuration not stated) -20.2%
Clc1ccc(Nc2nc(-c3cccs3)cs2)nc1 35.3%
Cc1ccc(N2C(=O)C(NC(=O)c3c(F)cccc3F)(C(F)(F)F)C3=C2CC(C)(C)CC3=O)cc1 (configuration not stated) -5.98%
COc1cc(SC)ccc1C(=O)NCCOc1ccccc1Cl 13.4%
CCC(=O)Nc1nnc(S(=O)(=O)N2CCCc3ccccc32)s1 -3.06%
CN(C(=O)c1cc2c(=O)n3ccccc3nc2s1)C1CCCCC1 -20.3%
Cc1noc(C)c1COc1ccc2ccc(=O)oc2c1 -9.61%
O=C(Cc1ccsc1)N1CCN(S(=O)(=O)c2cc(C(F)(F)F)cc(C(F)(F)F)c2)CC1 -12.7%
COC(CNC(=O)Cn1ncc2ccsc2c1=O)OC -0.866%
CCOc1ccc(C(=O)Nc2cccc(-c3ccc4nncn4n3)c2)cc1 5.7%
Cc1c(Cl)cccc1NC(=O)CC1SC(=NCC2CCCO2)NC1=O (configuration not stated) -0.542%
O=C(Nc1ccc(N2CCOCC2)cc1)c1ccc2c(c1)OCO2 25.4%
Cc1cc(C)nc(NC(=O)c2cccc([N+](=O)[O-])c2)c1 -34.1%
Cc1coc(C)c1C(=O)CC1(O)C(=O)N(C)c2ccc(Cl)cc21 (configuration not stated) 0.041%
Cc1cc(N/C=C\C(=O)c2ccc(Cl)c(Cl)c2)no1 -3.41%
CC(NC(=O)C1CCC(CNc2c(N3CCOCC3)c(=O)c2=O)CC1)c1ccccc1 (configuration not stated) -0.949%
Cc1ccc(C(=O)Nc2nc(N)n(-c3ccccc3)n2)cc1 -27.7%
CCOC(=O)C1CCN(C(=O)CN2C(=O)c3cccnc3Oc3ccc(C)cc32)CC1 -14.4%
O=C(NCCS(=O)(=O)N1CCN(c2ccccc2)CC1)c1ccco1 6.25%
O=C(NCCc1ccc(Cl)cc1)C1CCCN1C(=O)NCc1ccccc1 (configuration not stated) 19.7%
O=C(NC(Nc1nc2ccc([N+](=O)[O-])cc2s1)(C(F)(F)F)C(F)(F)F)c1ccccc1 -1.71%
O=C(CSc1ccccn1)Nc1nc2c(ccc3ccccc32)s1 -10.2%
COc1ccccc1/C=N/Nc1nc(C)c(C(C)=O)s1 -28%
C=C(C)CSc1nc(N)c2c3c(sc2n1)CCC3 1.28%
COc1ccc(CNC(=O)C(c2ccc(O)cc2)N(Cc2ccco2)C(=O)c2snc(C(N)=O)c2N)cc1 (configuration not stated) -5.39%

inhibition, active:
O=C(Nc1ccccc1C(=O)Nc1ccncc1)c1ccc([N+](=O)[O-])cc1 58.6%
Oc1ccc(N=Cc2sc3ccccc3c2Cl)cc1 65.7%
Cc1cccc(NC(=O)/C=C/c2ccc3c(c2)OCO3)n1 82.7%
O=c1oc2cc(O)ccc2cc1-c1ccc(F)cc1 98%
O=C(Nc1ccn(Cc2ccccc2)n1)c1n[nH]c([N+](=O)[O-])c1Cl 98.2%
CCCc1cc(C(=O)Nc2ccc(Cl)cn2)cs1 86.5%
O=C(Nc1ncc([N+](=O)[O-])s1)C1COc2ccccc2O1 (configuration not stated) 97.8%
Nc1ccc(N=Nc2ccccc2Cl)c(N)n1 81.2%
O=C(c1ccc(F)cc1)n1c(=S)nc2ccccn21 71.7%
c1csc(-c2nc(-c3ccncc3)no2)c1 60.3%
Cc1ccc2nc(-c3ccc(Br)cc3)cn2c1 89.9%
CN1C(=O)/C(=C\c2cc(Br)cs2)c2ccccc21 66.3%
